This is an account of results in PubChem BioAssay (NCI).

SMILES strings stand for the structures. This is part of a sample that, as a whole, favours compounds with a hit. Of some 79,000 tested, about 15% had one in any assay. A number with no mark means an inactive call. Active and inactive are the calls of the source. Cut-off read from the data, not from the text of the source: active = growth inhibition above about 70%; inactive = the rest.

Assay [1] can be described thus: NCI Yeast Anticancer Drug Screen. Data for the rad50 strain (AID 155).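 Note: 0% = growth of vehicle-only cultures of the same strain.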 Conditions: S. cerevisiae rad50 strain growth inhibition, active compounds read high. Summed up: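 A DNA repair-deficient yeast mutant serves as the test organism; compound-induced growth inhibition is calculated against vehicle-treated cells.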
Assay [2] in a line: NCI Yeast Anticancer Drug Screen. Data for the mec2-1 strain (AID 157). The following applies: S. cerevisiae mec2-1 strain, active compounds read high. An outline of the steps: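 Readout is yeast growth inhibition, normalised to vehicle-treated controls, in the mec2-1 strain exposed to compound.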
Assay [3] in a line: NCI Yeast Anticancer Drug Screen. Data for the sgs1 mgt1 strain (AID 161).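 Note: 0% = growth of cultures given vehicle only.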 Conditions: S. cerevisiae sgs1 mgt1 strain, active compounds read high. An outline of the steps: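 Percent growth inhibition was derived by comparing compound-exposed mutant yeast with vehicle-exposed cultures. The strain carries alterations in DNA damage repair.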
Assay [4] can be described thus: NCI Yeast Anticancer Drug Screen. Data for the cln2 rad14 strain (AID 165).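 Note: 0% = growth equal to vehicle treated cultures.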 Conditions: S. cerevisiae cln2 rad14 strain, active compounds read high. An outline of the steps: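 Relative to vehicle controls, growth inhibition of compound-treated cln2 rad14 yeast was recorded.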
Assay [5] is described as follows: NCI Yeast Anticancer Drug Screen. Data for the bub3 strain (AID 167). The following applies: S. cerevisiae bub3 mutant strain, active compounds read high. Summed up: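 Inhibition values come from growth of compound-treated mutant yeast normalised to vehicle-treated controls.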
Assay [6] in a line: NCI Yeast Anticancer Drug Screen. Data for the mlh1 rad18 strain (AID 175). Conditions: S. cerevisiae mlh1 rad18 strain growth inhibition, active compounds read high. Summed up: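 Test agents were incubated with a yeast strain of defined genotype (DNA damage repair defect). Inhibition of growth was derived by comparison with vehicle-exposed cultures.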
Where [7] appears, read: at 5.0 µM (retest, dose inferred, filed as 0.5).
Setting [8] is: at 50.0 µM (retest, dose inferred, filed as 5.0).

As to `O=C(Nc1ccc(S(=O)(=O)NC2CCCCC2)cc1)OC1CCCCCCC1`, the growth inhibition in assay [1] (setting [7]) was 69%; in assay [1] (setting [8]) it was 74% (active); in assay [1] (at 50.0 µM) it was 72% (active); in assay [2] (setting [7]), 99% (active); in assay [2] (setting [8]), 81% (active); in assay [2] (at 50.0 µM) it was 53.2%. The growth inhibition in assay [3] (setting [7]) was 72% (active); in assay [3] (setting [8]), 40%; in assay [3] (at 50.0 µM), 77.6% (active); in assay [4] (setting [7]), 12%; in assay [4] (setting [8]), 75% (active); in assay [4] (at 50.0 µM), 75% (active). Further, the growth inhibition in assay [5] (setting [7]) is 92% (active); in assay [5] (setting [8]), 79% (active); in assay [5] (at 50.0 µM), 67%; in assay [6] (setting [7]), 90% (active); in assay [6] (setting [8]), 58%; in assay [6] (at 50.0 µM), 76.7% (active).
In the case of `CC(C)Nc1nc(NC(C)C)c2cnn(-c3ccccc3)c2n1`, the growth inhibition in assay [1] (setting [7]) was 0%; in assay [1] (setting [8]), 55%; in assay [1] (at 50.0 µM) it was 96.7% (active); in assay [2] (setting [7]), 1%; in assay [2] (setting [8]), 69%; in assay [2] (at 50.0 µM), 83.9% (active). In addition, the growth inhibition is 2% in assay [3] (setting [7]); 95% (active) in assay [3] (setting [8]); 98.5% (active) in assay [3] (at 50.0 µM); -10% in assay [4] (setting [7]); 24% in assay [4] (setting [8]); 88.3% (active) in assay [4] (at 50.0 µM). The growth inhibition was 1% in assay [5] (setting [7]); 68% in assay [5] (setting [8]); 81.7% (active) in assay [5] (at 50.0 µM); 3% in assay [6] (setting [7]); 74% (active) in assay [6] (setting [8]); 95.5% (active) in assay [6] (at 50.0 µM).
In the case of `N#CCc1nc2c(s1)C(=O)c1ccccc1C2=O`, the growth inhibition in assay [1] (setting [7]) was 52%; in assay [1] (setting [8]), 99% (active); in assay [1] (at 50.0 µM), 71.4% (active); in assay [2] (setting [7]), 48%; in assay [2] (setting [8]), 100% (active); in assay [2] (at 50.0 µM), 82.5% (active). For the same molecule, the growth inhibition in assay [3] (setting [7]) was 47%; in assay [3] (setting [8]), 100% (active); in assay [3] (at 50.0 µM) it was 41.8%; in assay [4] (setting [7]), 30%; in assay [4] (setting [8]), 98% (active); in assay [4] (at 50.0 µM), 35.2%. Further, the growth inhibition is 55% in assay [5] (setting [7]); 99% (active) in assay [5] (setting [8]); 87.2% (active) in assay [5] (at 50.0 µM); 67% in assay [6] (setting [7]); 99% (active) in assay [6] (setting [8]); 68.7% in assay [6] (at 50.0 µM).
For `CC1COC(c2cn[nH]c2C(N)=O)C1O` (stereo not drawn), the growth inhibition in assay [1] (setting [7]) was -7%; in assay [1] (setting [8]) it was 13%; in assay [1] (at 50.0 µM), -0.5%; in assay [2] (setting [7]), 5%; in assay [2] (setting [8]) it was 15%; in assay [2] (at 50.0 µM), 21%. Further, the growth inhibition was 7% in assay [3] (setting [7]); 14% in assay [3] (setting [8]); -6.4% in assay [3] (at 50.0 µM); -33% in assay [4] (setting [7]); -18% in assay [4] (setting [8]); 39.4% in assay [4] (at 50.0 µM). Further, the growth inhibition in assay [5] (setting [7]) is 4%; in assay [5] (setting [8]), 24%; in assay [5] (at 50.0 µM) it was 0.85%; in assay [6] (setting [7]), 3%; in assay [6] (setting [8]), 16%; in assay [6] (at 50.0 µM), 7.65%.
For `CCN(CC)C(=S)n1c(=S)nc(N(CC)CC)sc1=S`, the growth inhibition in assay [1] (setting [7]) is 57%; in assay [1] (setting [8]), 97% (active); in assay [1] (at 50.0 µM), 89.3% (active); in assay [2] (setting [7]), 42%; in assay [2] (setting [8]), 98% (active); in assay [2] (at 50.0 µM) it was 92.2% (active). Besides, the growth inhibition in assay [3] (setting [7]) was 63%; in assay [3] (setting [8]) it was 99% (active); in assay [3] (at 50.0 µM), 92.5% (active); in assay [4] (setting [7]), 39%; in assay [4] (setting [8]), 86% (active); in assay [4] (at 50.0 µM), 88.9% (active). Further, the growth inhibition in assay [5] (setting [7]) is 54%; in assay [5] (setting [8]), 83% (active); in assay [5] (at 50.0 µM), 91.2% (active); in assay [6] (setting [7]), 75% (active); in assay [6] (setting [8]), 98% (active); in assay [6] (at 50.0 µM), 89.8% (active).
Turning to `Cn1c(=O)c2c(ncn2CCCCOc2ccc3c(c2)[n+]([O-])nc(N)[n+]3[O-])n(C)c1=O`, the growth inhibition in assay [1] (setting [7]) is 4%; in assay [1] (setting [8]), 38%; in assay [1] (at 50.0 µM) it was 44%; in assay [2] (setting [7]), 14%; in assay [2] (setting [8]) it was 23%; in assay [2] (at 50.0 µM) it was 51.9%. Besides, the growth inhibition in assay [3] (setting [7]) is 5%; in assay [3] (setting [8]), 34%; in assay [3] (at 50.0 µM), 69.9%; in assay [4] (setting [7]), -23%; in assay [4] (setting [8]) it was 52%; in assay [4] (at 50.0 µM) it was 69%. In addition, the growth inhibition is -8% in assay [5] (setting [7]); 63% in assay [5] (setting [8]); 56.5% in assay [5] (at 50.0 µM); 32% in assay [6] (setting [7]); 82% (active) in assay [6] (setting [8]); 75.8% (active) in assay [6] (at 50.0 µM).
